The campaign covered roughly 5,500 compounds. About 2,000 (36%) were called active. Not shown: some 18% with an inconclusive outcome. Rule as the data show it: active = normalized growth mostly below about 0.91 (no sharp cut-off); inconclusive = no clear call, values can overlap the other calls; inactive = mostly above about 0.92. Some of the results follow.
Experiment: chemical genetic growth profiling, strain panel (AID 1159580);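 also: tested at 20 µM; growth read once vehicle control cultures reached saturation at 30 °C; 1 = growth at the plate median or of vehicle wells; lower values mean less growth of the strain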
Details: growth OD
[1] = S. cerevisiae deletion strains, locus YHR030C, strain SLT2, hits give low values

Measured: normalized growth

CCC(=O)Nc1cc(OC)cc(OC)c1
inactive: S. cerevisiae deletion strains, locus YAL013W, strain DEP1, hits give low values 1 | S. cerevisiae deletion strains, locus YBR229C, strain ROT2, hits give low values 1.01 | S. cerevisiae deletion strains, locus YDL101C, strain DUN1, hits give low values 1.01 | S. cerevisiae deletion strains, locus YDL134C, strain PPH21, hits give low values 1 | S. cerevisiae deletion strains, locus YDR150W, strain NUM1, hits give low values 0.908 | S. cerevisiae deletion strains, locus YEL061C, strain CIN8, hits give low values 1 | S. cerevisiae deletion strains, locus YGR078C, strain PAC10, hits give low values 1.01 | [1] 1.01 | S. cerevisiae deletion strains, locus YHR087W, strain rtc3, hits give low values 1 | S. cerevisiae deletion strains, locus YJR043C, strain POL32, hits give low values 0.963 | S. cerevisiae deletion strains, locus YJR075W, strain HOC1, hits give low values 0.98 | S. cerevisiae deletion strains, locus YLR039C, strain RIC1, hits give low values 1.04 | S. cerevisiae deletion strains, locus YLR058C, strain SHM2 (second series), hits give low values 1.01 | S. cerevisiae deletion strains, locus YLR085C, strain ARP6, hits give low values 0.973 | S. cerevisiae deletion strains, locus YLR262C, strain YPT6, hits give low values 1.02 | S. cerevisiae deletion strains, locus YML094W, strain GIM5, hits give low values 1.03 | S. cerevisiae deletion strains, locus YMR219W, strain ESC1, hits give low values 0.999 | S. cerevisiae deletion strains, locus YMR263W, strain SAP30, hits give low values 0.987 | S. cerevisiae deletion strains, locus YNL153C, strain GIM3, hits give low values 0.997 | S. cerevisiae deletion strains, locus YNL298W, strain CLA4 (second series), hits give low values 1.01 | S. cerevisiae deletion strains, locus YNL322C, strain KRE1, hits give low values 1.01 | S. cerevisiae deletion strains, locus YNR030W, strain Alg12, hits give low values 1.01 | S. cerevisiae deletion strains, locus YOL006C, strain TOP1, hits give low values 0.998 | S. cerevisiae deletion strains, locus YPL055C, strain LGE1, hits give low values 1.13 | S. cerevisiae deletion strains, locus YPL241C, strain CIN2, hits give low values 1.03 | S. cerevisiae deletion strains, locus YPR135W, strain CTF4, hits give low values 1.06 | S. cerevisiae strains, strain wild type, hits give low values 1.02

COc1cc(/C=C/C(=O)N2CCC=CC2=O)cc(OC)c1OC
inactive: S. cerevisiae deletion strains, locus YAL021C, strain ccr4, hits give low values 0.948 | S. cerevisiae deletion strains, locus YAL026C, strain drs2, hits give low values 1 | S. cerevisiae deletion strains, locus YAL030W, strain snc1, hits give low values 1 | S. cerevisiae deletion strains, locus YBL061C, strain skt5, hits give low values 0.993 | S. cerevisiae deletion strains, locus YBR009C, strain hhf1, hits give low values 1.06 | S. cerevisiae deletion strains, locus YBR023C, strain chs3, hits give low values 0.994 | S. cerevisiae deletion strains, locus YBR171W, strain sec66, hits give low values 0.995 | S. cerevisiae deletion strains, locus YBR231C, strain swc5, hits give low values 1.01 | S. cerevisiae deletion strains, locus YBR279W, strain paf1, hits give low values 0.968 | S. cerevisiae deletion strains, locus YCL011C, strain gbp2, hits give low values 1 | S. cerevisiae deletion strains, locus YCL016C, strain dcc1, hits give low values 1.01 | S. cerevisiae deletion strains, locus YCL061C, strain MRC1, hits give low values 1.01 | S. cerevisiae deletion strains, locus YCL069W, strain vba3, hits give low values 0.998 | S. cerevisiae deletion strains, locus YCR088W, strain abp1, hits give low values 0.996 | S. cerevisiae deletion strains, locus YDL005C, strain med2, hits give low values 1 | S. cerevisiae deletion strains, locus YDL040C, strain nat1, hits give low values 0.996 | S. cerevisiae deletion strains, locus YDR001C, strain nth1, hits give low values 0.992 | S. cerevisiae deletion strains, locus YDR069C, strain doa4, hits give low values 0.996 | S. cerevisiae deletion strains, locus YDR137W, strain rgp1, hits give low values 0.856 | S. cerevisiae deletion strains, locus YDR159W, strain sac3, hits give low values 1.08 | S. cerevisiae deletion strains, locus YDR195W, strain ref2 1.06 | S. cerevisiae deletion strains, locus YDR297W, strain sur2, hits give low values 0.997 | S. cerevisiae deletion strains, locus YDR334W, strain swr1, hits give low values 1.01 | S. cerevisiae deletion strains, locus YDR335W, strain msn5, hits give low values 1 | S. cerevisiae deletion strains, locus YDR392W, strain spt3, hits give low values 0.886 | S. cerevisiae deletion strains, locus YEL003W, strain gim4, hits give low values 1 | S. cerevisiae deletion strains, locus YEL037C, strain rad23, hits give low values 0.998 | S. cerevisiae deletion strains, locus YEL061C, strain CIN8 (second series), hits give low values 0.996 | S. cerevisiae deletion strains, locus YER015W, strain faa2, hits give low values 1.01 | S. cerevisiae deletion strains, locus YER016W, strain bim1, hits give low values 1.02 | S. cerevisiae deletion strains, locus YER111C, strain swi4, hits give low values 1.01 | S. cerevisiae deletion strains, locus YER155C, strain BEM2 (second series), hits give low values 1.06 | S. cerevisiae deletion strains, locus YFR010W, strain ubp6, hits give low values 0.99 | S. cerevisiae deletion strains, locus YGL167C, strain pmr1, hits give low values 1 | S. cerevisiae deletion strains, locus YGL173C, strain kem1, hits give low values 0.995 | S. cerevisiae deletion strains, locus YGL227W, strain vid30, hits give low values 1.01 | S. cerevisiae deletion strains, locus YGL240W, strain doc1, hits give low values 1.08 | S. cerevisiae deletion strains, locus YGL253W, strain hxk2, hits give low values 0.984 | S. cerevisiae deletion strains, locus YHR013C, strain ard1, hits give low values 0.938 | S. cerevisiae deletion strains, locus YHR027C, strain rpn1, hits give low values 0.995 | [1] 0.935 | S. cerevisiae deletion strains, locus YHR079C, strain IRE1, hits give low values 0.953 | S. cerevisiae deletion strains, locus YHR142W, strain chs7, hits give low values 0.944 | S. cerevisiae deletion strains, locus YJL092W, strain hpr5, hits give low values 0.994 | S. cerevisiae deletion strains, locus YJL095W, strain BCK1 (second series), hits give low values 1.01 | S. cerevisiae deletion strains, locus YJL095W, strain BCK1, hits give low values 0.97 | S. cerevisiae deletion strains, locus YJL115W, strain asf1, hits give low values 1.03 | S. cerevisiae deletion strains, locus YJL129C, strain trk1, hits give low values 0.994 | S. cerevisiae deletion strains, locus YJL154C, strain vps35, hits give low values 0.998 | S. cerevisiae deletion strains, locus YJL164C, strain tpk1, hits give low values 0.979 | S. cerevisiae deletion strains, locus YJL166W, strain qcr8, hits give low values 1 | S. cerevisiae deletion strains, locus YJL187C, strain SWE1, hits give low values 0.996 | S. cerevisiae deletion strains, locus YJR066W, strain TOR1, hits give low values 0.883 | S. cerevisiae deletion strains, locus YKL160W, strain elf1, hits give low values 0.918 | S. cerevisiae deletion strains, locus YKR026C, strain gcn3, hits give low values 0.986 | S. cerevisiae deletion strains, locus YKR091W, strain srl3, hits give low values 1 | S. cerevisiae deletion strains, locus YLL001W, strain dnm1, hits give low values 1.01 | S. cerevisiae deletion strains, locus YLL026W, hits give low values 1.01 | S. cerevisiae deletion strains, locus YLL041C, strain sdh2, hits give low values 0.992 | S. cerevisiae deletion strains, locus YLR027C, strain aat2, hits give low values 0.988 | S. cerevisiae deletion strains, locus YLR113W, strain HOG1, hits give low values 0.941 | S. cerevisiae deletion strains, locus YLR221C, strain rsa3, hits give low values 0.97 | S. cerevisiae deletion strains, locus YLR258W, strain gsy2, hits give low values 1.03 | S. cerevisiae deletion strains, locus YLR262C, strain YPT6 (second series), hits give low values 0.886 | S. cerevisiae deletion strains, locus YLR320W, strain mms22, hits give low values 1.01 | S. cerevisiae deletion strains, locus YLR342W, strain FKS1, hits give low values 0.998 | S. cerevisiae deletion strains, locus YLR357W, strain rsc2, hits give low values 1.13 | S. cerevisiae deletion strains, locus YLR370C, strain arc18, hits give low values 0.986 | S. cerevisiae deletion strains, locus YLR384C, strain iki3, hits give low values 1 | S. cerevisiae deletion strains, locus YML120C, strain ndi1, hits give low values 0.972 | S. cerevisiae deletion strains, locus YMR058W, strain fet3, hits give low values 0.993 | S. cerevisiae deletion strains, locus YMR125W, strain sto1, hits give low values 1.07 | S. cerevisiae deletion strains, locus YMR129W, hits give low values 1.01 | S. cerevisiae deletion strains, locus YMR205C, strain PFK2, hits give low values 1.06 | S. cerevisiae deletion strains, locus YMR231W, strain pep5, hits give low values 0.998 | S. cerevisiae deletion strains, locus YNL071W, strain lat1, hits give low values 0.975 | S. cerevisiae deletion strains, locus YNL183C, strain NPR1, hits give low values 0.93 | S. cerevisiae deletion strains, locus YNL209W, strain ssb2, hits give low values 0.997 | S. cerevisiae deletion strains, locus YNL248C, strain rpa49, hits give low values 0.972 | S. cerevisiae deletion strains, locus YNL322C, strain KRE1 (second series), hits give low values 1.02 | S. cerevisiae deletion strains, locus YNR049C, strain mso1, hits give low values 0.999 | S. cerevisiae deletion strains, locus YOR001W, strain rrp6, hits give low values 0.945 | S. cerevisiae deletion strains, locus YOR070C, strain gyp1, hits give low values 1.02 | S. cerevisiae deletion strains, locus YOR080W, strain dia2, hits give low values 1.01 | S. cerevisiae deletion strains, locus YOR083W, strain WHI5, hits give low values 0.951 | S. cerevisiae deletion strains, locus YOR106W, strain vam3, hits give low values 0.964 | S. cerevisiae deletion strains, locus YOR231W, strain MKK1, hits give low values 0.954 | S. cerevisiae deletion strains, locus YOR265W, strain rbl2, hits give low values 0.996 | S. cerevisiae deletion strains, locus YOR270C, strain vph1, hits give low values 0.976 | S. cerevisiae deletion strains, locus YOR290C, strain snf2, hits give low values 0.969 | S. cerevisiae deletion strains, locus YPL051W, strain arl3, hits give low values 0.966 | S. cerevisiae deletion strains, locus YPL078C, strain atp4, hits give low values 0.939 | S. cerevisiae deletion strains, locus YPL106C, strain sse1, hits give low values 1.01 | S. cerevisiae deletion strains, locus YPL240C, strain hsp82, hits give low values 1.01 | S. cerevisiae deletion strains, locus YPL256C, strain CLN2, hits give low values 0.964
